From PubChem BioAssay (NCATS) come the findings set out here.

The target of assay [1] is Cytochrome P450 2D6 (Homo sapiens) (UniProt P10635). In words: Cytochrome P450 family 2 subfamily D member 6 (CYP2D6) small molecule antagonists: luciferase biochemical (cell-free) qHTS assay (AID 1645840; active = well fitted curve in the direction sought with a large enough effect in the repeat runs; an effect the other way counts as inactive or inconclusive; also: nearly all actives have a fitted effect of over 55% in size; also: potency is read from the fitted curve at half-maximal effect). In outline: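 P450-Glo CYP2D6 system: proluciferin substrate converted by enzyme to luciferin, read by luminescence proportional to activity. Enzyme-substrate mix with compound 10 min at room temperature, then NADPH regeneration 1 h before detection reagent.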
Cytochrome P450 2D6 (Homo sapiens), sequence (P10635 whole entry, looked up): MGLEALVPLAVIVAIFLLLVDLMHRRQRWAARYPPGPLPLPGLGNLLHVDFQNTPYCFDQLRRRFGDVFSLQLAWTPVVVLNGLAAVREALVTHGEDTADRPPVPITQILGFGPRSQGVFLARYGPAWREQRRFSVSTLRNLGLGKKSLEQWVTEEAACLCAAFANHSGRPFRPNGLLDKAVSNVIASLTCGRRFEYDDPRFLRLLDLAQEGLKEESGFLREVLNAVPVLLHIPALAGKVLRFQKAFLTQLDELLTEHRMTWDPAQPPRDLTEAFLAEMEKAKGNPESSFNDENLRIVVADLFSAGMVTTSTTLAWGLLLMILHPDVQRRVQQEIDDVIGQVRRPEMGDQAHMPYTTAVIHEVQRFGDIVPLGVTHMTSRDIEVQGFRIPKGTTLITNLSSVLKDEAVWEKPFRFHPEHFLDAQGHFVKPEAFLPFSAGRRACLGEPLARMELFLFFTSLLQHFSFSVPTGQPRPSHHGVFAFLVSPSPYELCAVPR
A general note: In qHTS, concentration-response curves come from the screen itself.

Assay [2] concerns the target Cytochrome P450 2C9 (Homo sapiens) (UniProt P11712). Put plainly: Cytochrome P450 family 2 subfamily C member 9 (CYP2C9) small molecule antagonists: luciferase biochemical (cell-free) qHTS assay (AID 1645842; active = well fitted curve in the direction sought with a large enough effect in the repeat runs; an effect the other way counts as inactive or inconclusive; also: nearly all actives have a fitted effect of over 55% in size; also: potency is read from the fitted curve at half-maximal effect; as to activity change, negative = inhibition: % is scaled to controls: 0 for no effect and ±100 for the full control effect). In outline: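 P450-Glo CYP2C9 system: proluciferin substrate with enzyme in mix containing 0.4% BSA, 10 min at room temperature, then NADPH regeneration solution added and incubated 1 h at 37C. Detection reagent stopped reaction; luminescence read after 20 min as RLU.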

A short description of assay [3]: Primary qHTS for inhibitors of nuclear receptor binding SET domain protein 2 (NSD2) in an isogenic RCH-ACV NSD2 p.E1099K mutant (9B) (AID 1645876). Also: nearly all actives have a fitted effect of over 70% in size. Also: potency is read from the fitted curve at half-maximal effect.
Assay [4] can be described thus: Primary qHTS for inhibitors of nuclear receptor binding SET domain protein 2 (NSD2) in an RCH-ACV wild type WT cells (2C) (AID 1645877). Also: nearly all actives have a fitted effect of over 70% in size. Also: potency is read from the fitted curve at half-maximal effect.
A short description of assay [5]: Primary redox qHTS assay for identification of artifact compounds. (AID 1845223). Also: potency is read from the fitted curve at half-maximal effect. Put shortly:
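Redox-cycling detection via DTT (250 uM final) oxidation coupled to Amplex Red (25 uM)/HRP (250 mU/mL) in HBSS. 15 min preincubation plus 30 min after DTT, room temperature. Ex/Em 525/598 nm; 4-parameter Hill fit against DMSO and 10 uM DA3003.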

For assay [6], the system named is HaCat. In words: Cytotoxic Profiling of Annotated Libraries Using Quantitative High-Throughput Screening (AID 1296008). Also: nearly all actives have a fitted effect of over 60% in size. Also: potency is read from the fitted curve at half-maximal effect. As to max response: % is scaled to controls: 0 for no effect and ±100 for the full control effect. Particulars: Five cell lines viability, CellTiter-Glo ATP luminescence, 48-72 h; max response: stronger effect = lower value. Put shortly:
(§1)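 Compounds were pin-transferred onto cells and incubated 48 or 72 hr at 37 degree Celsius, 95% humidity. CellTiter-Glo was added, plates sat 10 min at room temperature, then ATP-coupled luminescence was imaged as the viability read-out.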
Background: Cellular ATP, detected with luciferase, serves as a proxy for viable cell number.

The test system of the next assay is KB-3-1. Described as above. The note with it: Five cell lines viability, CellTiter-Glo ATP luminescence, 48-72 h; max response: stronger effect = lower value. Put shortly:
as §1

For assay [7], the system named is HACAT. Put plainly: qHTS assay to identify novel small-molecules to repurpose for Merkel cell carcinoma treatment (AID 1296009). Also: nearly all actives have a fitted effect of over 60% in size. Particulars: MCC and control cell lines, CellTiter-Glo viability, 72 h; at 44.8 µM (top of the series) unless noted. Put shortly: (§2)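 Viability readout: ATP luminescence (CellTiter-Glo) after 72 hr drug exposure at 37 degree celsius. Dose-response format was 8 points for NPC and 11 points for MIPE; data normalized to in-plate controls.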

The next assay relates to NIH3T3. Described as above. The note with it: MCC and control cell lines, CellTiter-Glo viability, 72 h; at 44.8 µM (top of the series) unless noted. Put shortly: as §2
The next assay relates to HeLa. Put plainly: Primary qHTS to identify gynecologic anti-cancer compounds using libraries of approved drugs and bioactive compounds (AID 1345084). Also: nearly all actives have a fitted effect of over 55% in size. Also: potency is read from the fitted curve at half-maximal effect. The note with it: Gynecologic cancer cell panel viability, ATPlite luminescence, 48 h; series mostly up to 57.5 µM. Put shortly:
(§3)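 Five-concentration response, 48 h; readout is ATP-driven luciferase luminescence.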

Another assay relates to SKOV3. The description is as above. The note with it: Gynecologic cancer cell panel viability, ATPlite luminescence, 48 h; series mostly up to 57.5 µM. In outline:
as §3

The nature of assay [8]: P-glycoprotein substrates identified in KB-8-5-11 adenocarcinoma cell line, qHTS therapeutic library screen (AID 1346987). Also: nearly all actives have a fitted effect of over 65% in size. Also: potency is read from the fitted curve at half-maximal effect. In outline:
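Luminescence from CellTiter-Glo, read 5 min after addition, quantified survival of KB-8-5-11 (P-gp-overexpressing) cells exposed to compounds for 72 h. AC50 was derived from concentration-response curves.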

Another assay concerns HEK293. Put plainly: Cytotoxic Profiling of Annotated Libraries Using Quantitative High-Throughput Screening (AID 1296008). Also: nearly all actives have a fitted effect of over 60% in size. Also: potency is read from the fitted curve at half-maximal effect. As to max response: % is scaled to controls: 0 for no effect and ±100 for the full control effect. The note with it: Five cell lines viability, CellTiter-Glo ATP luminescence, 48-72 h; max response: stronger effect = lower value. In outline: as §1
For another assay, the system named is CRL-7250. In words: qHTS assay to identify novel small-molecules to repurpose for Merkel cell carcinoma treatment (AID 1296009). Also: nearly all actives have a fitted effect of over 60% in size. The note with it: MCC and control cell lines, CellTiter-Glo viability, 72 h; series mostly up to 92 µM. Put shortly:
as §2

Assay [9] has as its target Catechol O-methyltransferase (Homo sapiens) (UniProt P21964). In words: Confirmatory Screen for Target Class Profiling of Small Molecule Inhibitors of Methyltransferases (AID 1745852; calls by dose curve; as to activity change, negative = inhibition: % is scaled to controls: 0 for no effect and ±100 for the full control effect). Particulars: MTase-Glo luminescence, SAH detection, recombinant enzyme; measured here: COMT max response; stronger effect = lower value.
In assay [10] the target is Guanidinoacetate N-methyltransferase (Homo sapiens) (UniProt Q14353). The description is as above. The note with it: activity change, negative = inhibition: at 57.3 µM (top of the series) unless noted.
Assay [11] concerns the target Nicotinamide N-methyltransferase (Homo sapiens) (UniProt P40261). Described as above. Particulars: MTase-Glo luminescence, SAH detection, recombinant enzyme; measured here: NNMT max response; stronger effect = lower value.
For assay [12], the target named is Phenylethanolamine N-methyltransferase (Homo sapiens) (UniProt P11086). Described as above. Particulars: MTase-Glo luminescence, SAH detection, recombinant enzyme; measured here: PNMT max response; stronger effect = lower value.
Phenylethanolamine N-methyltransferase (Homo sapiens), sequence (P11086 whole entry, looked up): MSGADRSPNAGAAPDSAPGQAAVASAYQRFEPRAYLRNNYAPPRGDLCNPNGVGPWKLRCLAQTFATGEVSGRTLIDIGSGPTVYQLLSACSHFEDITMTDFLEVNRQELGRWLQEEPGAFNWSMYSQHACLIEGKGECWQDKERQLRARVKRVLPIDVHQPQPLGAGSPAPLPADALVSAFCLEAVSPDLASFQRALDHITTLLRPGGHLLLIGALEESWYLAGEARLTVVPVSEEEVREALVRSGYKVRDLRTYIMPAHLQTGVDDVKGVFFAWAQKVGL

Records with an inconclusive call do not appear. The source made the active and inactive calls. Unless noted, calls follow the shape of the dose curve; as a rule, active = well fitted curve in the direction sought with a large enough effect; inconclusive = small, poorly fitted or top-dose-only effect, or another doubt; inactive = no such curve, though single readings can be large; an effect the other way counts as inactive or inconclusive.

Cytochrome P450 2C9 (Homo sapiens), sequence (P11712 whole entry, looked up): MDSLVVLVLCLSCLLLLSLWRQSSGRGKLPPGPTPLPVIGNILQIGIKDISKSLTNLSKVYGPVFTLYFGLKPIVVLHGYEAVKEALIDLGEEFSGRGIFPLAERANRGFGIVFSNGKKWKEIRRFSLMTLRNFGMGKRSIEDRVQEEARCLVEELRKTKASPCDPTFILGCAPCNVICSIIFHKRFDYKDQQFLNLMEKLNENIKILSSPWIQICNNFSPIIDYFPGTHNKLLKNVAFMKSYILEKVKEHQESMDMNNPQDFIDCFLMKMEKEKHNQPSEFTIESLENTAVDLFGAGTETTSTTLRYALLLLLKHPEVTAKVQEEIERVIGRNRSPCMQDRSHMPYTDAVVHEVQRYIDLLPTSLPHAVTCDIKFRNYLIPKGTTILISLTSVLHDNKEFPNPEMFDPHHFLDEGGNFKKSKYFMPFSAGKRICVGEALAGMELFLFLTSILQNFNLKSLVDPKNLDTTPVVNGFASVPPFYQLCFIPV
Nicotinamide N-methyltransferase (Homo sapiens), sequence (P40261 whole entry, looked up): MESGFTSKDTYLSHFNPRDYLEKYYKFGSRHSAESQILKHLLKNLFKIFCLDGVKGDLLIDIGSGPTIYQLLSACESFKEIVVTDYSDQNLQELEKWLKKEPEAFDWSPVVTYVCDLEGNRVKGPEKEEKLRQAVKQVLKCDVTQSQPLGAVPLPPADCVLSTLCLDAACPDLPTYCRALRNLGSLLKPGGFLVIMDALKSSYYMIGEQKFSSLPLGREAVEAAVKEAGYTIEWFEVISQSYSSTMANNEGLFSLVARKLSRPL
Catechol O-methyltransferase (Homo sapiens), sequence (P21964 whole entry, looked up): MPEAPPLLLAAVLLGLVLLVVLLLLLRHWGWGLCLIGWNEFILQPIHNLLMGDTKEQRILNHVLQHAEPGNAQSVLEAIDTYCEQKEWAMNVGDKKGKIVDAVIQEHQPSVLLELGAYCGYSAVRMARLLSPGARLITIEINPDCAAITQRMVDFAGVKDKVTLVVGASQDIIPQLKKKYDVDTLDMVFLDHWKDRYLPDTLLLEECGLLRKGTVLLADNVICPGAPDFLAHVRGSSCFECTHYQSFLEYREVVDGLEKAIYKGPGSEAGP

In the case of `Cc1ccc2c(c1)[C@H]1CN(C)CC[C@H]1N2C(=O)CSc1nnnn1-c1ccc(Cl)cc1`, the Potency in assay [1] was 10.7 µM (active). The Potency result (in assay [2]; in [3]; in assay [4]; in [5]; in the assay on HeLa; in the assay with SKOV3) was “inactive” throughout. Besides, the outcome in the assay on HaCat [6], with HACAT [7] and in the assay with NIH3T3 was “inactive” in each case. Further, the max response in the assay with KB-3-1 was -5.2% (inactive).
As for `C=C(C)C(=O)O[C@H]1[C@@H]2[C@H](C)C(=O)O[C@@H]2C[C@@H](C)[C@@H]2C=CC(=O)[C@]21C`, the Potency in [8] is 3.6 µM (active); in assay [3] it was 2.01 µM (active); in the assay with HEK293, 3.6 µM (active); in the assay on KB-3-1, 3.21 µM (active). Besides, the Potency result (in assay [5]; with HeLa) was “inactive” in each case.
In the case of `CC[C@H](O)[C@@H](C)[C@H]1O[C@@H]1C[C@H](C)/C=C/C=C(\C)[C@H]1OC(=O)C[C@H](O)CC[C@@](C)(O)[C@@H](OC(C)=O)/C=C/[C@@H]1C`, the Potency in assay [8] was 0.0092 µM (active); in assay [3] it was 0.0058 µM (active); with HEK293, 0.0041 µM (active); in the assay on KB-3-1, 0.0052 µM (active). For the same compound, the Potency result in assay [4] and in assay [5] was “inactive” each time.
For the compound `C[C@@H]1O[C@@H](OC2CCC3(C=O)C(CCC4C3CCC3(C)C(C5=CC(=O)OC5)C(O)CC43O)C2)[C@H](O)[C@H](O)[C@H]1O[C@@H]1O[C@H](CO)[C@@H](O)[C@H](O)[C@H]1O` (some centres not stated), the Potency in assay [8] was 6.11 µM (active); in [3], 2.42 µM (active); in assay [4] it was 4.83 µM (active); in the assay on HEK293, 3.85 µM (active); with SKOV3 it was 11.2 µM (active). In addition, the Potency result in [5] is “inactive”.
Take `c1ccc([C@@H]2C[C@H]2NC2CCNCC2)cc1`: the Potency entry (in [8]; in assay [3]; in assay [5]; in the assay with HeLa; in the assay on SKOV3) was “inactive” throughout. Further, in assay [1], the Potency is 10.7 µM (active). Besides, the max response in the assay on HEK293 was -16.2% (inactive).
For the compound `CN1Cc2c(ccc3c2OCO3)[C@@H]2[C@H]1c1cc3c(cc1C[C@@H]2O)OCO3`, the Potency in assay [8] was 1.61 µM (active); in assay [3], 2.84 µM (active); in [4], 2.26 µM (active); with HEK293 it was 3.6 µM (active); in the assay on KB-3-1, 2.86 µM (active); in the assay on HeLa, 3.16 µM (active). Moreover, in assay [5], the Potency result was “inactive”.
Turning to `CN(Cc1cccc(-c2ccncc2)c1)C(=O)Oc1ccc(-c2ccc(C(N)=O)cc2)cc1`, the Potency result (in assay [8]; in assay [2]; in assay [5]; with CRL-7250; in the assay on HeLa; in the assay with SKOV3) was “inactive” in each case. Also, the outcome in the assay with HaCat [6] and in the assay with HACAT [7] was “inactive” in each case. For the same compound, in the assay on KB-3-1, the max response was 1.21% (inactive).
As to `C[C@]12CC[C@H](O)C[C@@H]1CC[C@@H]1[C@@H]2CC[C@]2(C)[C@@H](C3=CC(=O)OC3)CC[C@]12O`, the Potency in assay [8] was 11.4 µM (active); in [3], 2.84 µM (active); in assay [4] it was 4.5 µM (active); with HEK293, 5.08 µM (active). For the same compound, in assay [5], the Potency entry was “inactive”.
In the case of `COC1CCCC(C)OC(=O)Cc2cc(O)cc(O)c2C(=O)C1` (configuration not stated), the Potency in assay [8] is 4.04 µM (active); in assay [3], 2.84 µM (active); in assay [4], 3.19 µM (active); with HEK293, 3.6 µM (active); in the assay on KB-3-1, 4.04 µM (active). In assay [5], the Potency result was “inactive”.
Turning to `CC1=CC2OC3CC(O)[C@](C)([C@@]2(C)C(O)C1=O)[C@]31CO1` (some centres not stated), the Potency in assay [8] is 5.17 µM (active); in assay [3] it was 5.15 µM (active); in assay [4] it was 4.09 µM (active); in the assay on HEK293, 5.17 µM (active); with KB-3-1, 7.31 µM (active). Further, in assay [5], the Potency result is “inactive”.
With `C=C1C(=O)CC2OC2(C)CC2OC(=O)C(=C)C2C(O)C1OC(=O)/C(C)=C\C` (configuration not stated), the results for the Potency (in assay [3]; in [4]; with HEK293) were 2.26 µM (active), 2.01 µM (active) and 4.53 µM (active), respectively. The Potency entry (in [5]; in the assay with SKOV3) was “inactive” throughout.
For the compound `COc1cc(O)c2c(c1)CCC[C@@H](O)[C@H](O)C(=O)/C=C\C[C@H](C)OC2=O`, the Potency was 14.3 µM (active) in assay [8], 8.01 µM (active) in assay [3], 4.5 µM (active) in [4] and 6.4 µM (active) in the assay on HEK293. Moreover, the Potency result with HeLa is “inactive”.
For `CCOc1ccc(Oc2ccc(OCc3cc(F)ccc3F)cc2)c(N)c1`, the Potency entry (in assay [8]; with CRL-7250; in the assay with HeLa; in the assay on SKOV3) was “inactive” in each case. In assay [2], the Potency was 10.7 µM (active). The figures for the max response with HaCat [6] and in the assay on KB-3-1 were -5.94% (inactive) and -0.382% (inactive), respectively.
Consider `Fc1cc(F)c2c(c1)C1C=CCC1C(c1cccnc1)N2` (configuration not stated), for which the Potency in assay [1] is 23.9 µM (active); in [2], 5.35 µM (active); in assay [3] it was 8.17 µM (active); in assay [4] it was 16.3 µM (active); in the assay with HEK293, 23.1 µM (active); in the assay with HeLa it was 10 µM (active). In addition, in the assay with SKOV3, the Potency was 11.2 µM (active). Besides, the figures for the activity in assay [9], in assay [11] and in [12] were -0.484%, -6.05% and -0.468%, respectively. The activity change, negative = inhibition in [10] is 0.0443%. In assay [5], the Potency result is “inactive”.
In the case of `CCCCCn1cc(C(=O)Oc2cccc3cccnc23)c2ccccc21`, the Potency result (in assay [8]; in assay [1]; with CRL-7250; in the assay with HeLa; with SKOV3) was “inactive” each time. Moreover, the Potency in assay [2] was 3.38 µM (active). In addition, the max response is 2.86% (inactive) in the assay on HaCat [6] and -8.4% (inactive) in the assay on KB-3-1.
For the compound `C=C1C2(C)CC3C(C)(O)C4=CC(=O)OC(C)(C)C4=CCC3(C)C13C(=O)OC(C)C3(O)C2=O` (configuration not stated), the Potency entry (in assay [8]; in the assay on HeLa; with SKOV3) was “inactive” each time. Moreover, the Potency in [5] was 0.733 µM (active). Also, the max response was -2.5% (inactive) with HEK293 and -10.5% (inactive) in the assay on KB-3-1.
For the compound `COC(=O)C12C(=O)C(C)(O)C(=O)C1(C)C(C)=CC1C34CCC(OC3=O)C(C)(C)C4CCC12C` (configuration not stated), the Potency entry (in assay [8]; in assay [3]; in assay [4]; in assay [5]; in the assay on HeLa; in the assay on SKOV3) was “inactive” in each case. Moreover, the values for the max response in the assay on HEK293 and with KB-3-1 were -13.4% (inactive) and -12.2% (inactive), respectively.
`C=C(C)[C@@]12O[C@@H]1[C@@]1(C)C(=CC2=O)CC[C@@H](OC(C)=O)[C@@H]1C`: the Potency in assay [8] is 5.17 µM (active); in [3], 4.59 µM (active); in [4], 3.25 µM (active); with HEK293 it was 3.26 µM (active); in the assay on KB-3-1, 13 µM (active); in the assay with SKOV3, 3.16 µM (active). Moreover, the Potency result in [5] was “inactive”.
